The values that follow come from PubChem BioAssay.

Test [1] addresses Nuclear receptor coactivator 1 (Homo sapiens) (UniProt Q15788). Kind of test: SRC1 coactivator transcriptional activity inhibitors, confirmation, cell-based, luminescence, quadruplicate (AID 588820).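 Further: 0% = DMSO wells and 100% = gossypol 36 µM treated wells.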 The conditions noted are these: HEK293 GAL4-SRC1 luciferase reporter, at 3.6 µM, active compounds read high.
Test [2] in a line: VP16 transactivation inhibitors, counter-screen for SRC1 inhibitor project, cell-based, luminescence, high throughput (AID 588824; in the data active means inhibition above about 25%). Particulars: cell-based VP16 transactivation luciferase luminescence; at 3.6 µM; active compounds read high.

A number with no mark means an inactive call. The source made the active and inactive calls.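 How the source made its calls, unless noted: active means mean inhibition above 46.68%, the untreated control wells mean plus 3 SD; inactive means the rest.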

Chain of Nuclear receptor coactivator 1 (Homo sapiens) (Q15788 whole entry, looked up, the tested form may be a part): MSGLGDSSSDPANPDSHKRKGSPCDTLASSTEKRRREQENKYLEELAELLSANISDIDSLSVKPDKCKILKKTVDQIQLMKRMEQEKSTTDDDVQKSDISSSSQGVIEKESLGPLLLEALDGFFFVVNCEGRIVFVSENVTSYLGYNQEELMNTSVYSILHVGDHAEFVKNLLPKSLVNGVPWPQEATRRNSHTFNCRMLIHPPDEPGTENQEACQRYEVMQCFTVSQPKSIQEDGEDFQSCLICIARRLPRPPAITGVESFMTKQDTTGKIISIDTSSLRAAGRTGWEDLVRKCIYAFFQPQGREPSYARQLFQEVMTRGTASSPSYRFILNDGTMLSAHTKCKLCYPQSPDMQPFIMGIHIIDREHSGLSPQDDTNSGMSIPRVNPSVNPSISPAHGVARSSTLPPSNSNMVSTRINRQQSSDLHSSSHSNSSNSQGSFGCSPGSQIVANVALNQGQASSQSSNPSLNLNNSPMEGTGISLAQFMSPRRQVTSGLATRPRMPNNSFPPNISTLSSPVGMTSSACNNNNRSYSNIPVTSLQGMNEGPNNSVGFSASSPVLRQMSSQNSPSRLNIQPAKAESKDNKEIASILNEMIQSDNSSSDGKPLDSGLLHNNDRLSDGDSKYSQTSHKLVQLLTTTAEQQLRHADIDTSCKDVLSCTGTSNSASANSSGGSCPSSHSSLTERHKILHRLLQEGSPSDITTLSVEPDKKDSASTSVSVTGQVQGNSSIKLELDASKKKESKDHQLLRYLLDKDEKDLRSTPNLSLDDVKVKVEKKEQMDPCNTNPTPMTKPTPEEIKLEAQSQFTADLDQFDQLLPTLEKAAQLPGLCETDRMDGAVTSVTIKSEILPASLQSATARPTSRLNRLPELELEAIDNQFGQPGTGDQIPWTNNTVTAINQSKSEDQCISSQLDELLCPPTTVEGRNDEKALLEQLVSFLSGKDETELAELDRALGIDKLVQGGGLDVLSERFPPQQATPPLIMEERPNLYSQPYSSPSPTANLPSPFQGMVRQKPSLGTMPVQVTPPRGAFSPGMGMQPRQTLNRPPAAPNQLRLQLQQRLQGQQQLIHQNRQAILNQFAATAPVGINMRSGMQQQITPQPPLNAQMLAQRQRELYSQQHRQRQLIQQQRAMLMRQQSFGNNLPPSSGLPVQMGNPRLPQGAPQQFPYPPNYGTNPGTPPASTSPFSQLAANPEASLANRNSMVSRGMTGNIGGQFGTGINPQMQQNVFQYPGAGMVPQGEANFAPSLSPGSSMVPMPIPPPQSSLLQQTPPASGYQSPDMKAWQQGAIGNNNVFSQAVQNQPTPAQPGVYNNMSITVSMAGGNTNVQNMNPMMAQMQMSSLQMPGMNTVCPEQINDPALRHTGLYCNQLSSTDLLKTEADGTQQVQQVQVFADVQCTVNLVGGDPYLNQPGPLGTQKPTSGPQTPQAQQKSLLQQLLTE

Take `CCOc1ncccc1C(=O)NC(C)CCc1ccccc1` (stereo unspecified): the inhibition is 0.01% in test [1] and -0.39% in test [2].
The like results for `COc1ccc(Cc2nnc(SCC(=O)Nc3ccc(C)c(Cl)c3)[nH]c2=O)cc1` were, in that order, 6.82% and 7.22%.
The like results for `CN(C)S(=O)(=O)c1ccc(Cl)c(NC(=O)CN2C(=O)NC(C)(C3CC3)C2=O)c1` (stereo unspecified) were, in that order, -2.39% and -2.88%.
On the same counts, the results for `CCCc1cc(=O)oc2cc(O[C@@H]3O[C@H](CO)[C@@H](O)[C@H](O)[C@H]3O)ccc12` are -9.52% and -11.7%.
For `COc1ccccc1CNC(=O)C(=O)NCCC1CCCCN1S(=O)(=O)c1ccc(C)cc1` (stereo unspecified), the inhibition in test [1] is 26.4%; in test [2] it was 7.29%.
The like results for `COc1cccc(C(C(=O)NC2CCCC2)N(C(=O)c2ccco2)c2ccc(C(C)=O)cc2)c1OC` (stereo unspecified) were, in that order, -0.53% and -9.34%.
The like results for `CN(CC(=O)Nc1c(Cl)cccc1Cl)C(=O)CNC(=O)c1ccc2ccccc2c1` were, in that order, -23.2% and -11.1%.
`Cc1cccc(N2CC(C(=O)Nc3ccc(S(=O)(=O)Nc4nccs4)cc3)CC2=O)c1C` (stereo unspecified): the inhibition was -14.9% in test [1] and -6.59% in test [2].
On the same counts, the results for `COc1ccc(CN2CCN(C(=O)c3cc(-c4cccnc4)nc4ccc(Cl)cc34)CC2)c(OC)c1OC` are -29.8% and -6.25%.
In the case of `O=C(O)CN1C(=O)/C(=C\c2ccccc2OCc2ccc(Cl)cc2Cl)SC1=S`, the inhibition in test [1] was 32%; in test [2] it was -7.27%.
With `CCCCCN(C(=O)CCC(=O)OCC(=O)N(CC#N)c1ccccc1)c1c(N)n(CCCC)c(=O)[nH]c1=O`, the inhibition in test [1] is -5.77%; in test [2], 1.44%.
The like results for `C/C(=N\NC(=O)Cc1ccc(Cl)cc1)c1ccccn1` were, in that order, -28.3% and 23.3%.
The like results for `O=C(Nc1ccc(Cl)c([N+](=O)[O-])c1)C(Sc1ccccc1)c1ccccc1` (stereo unspecified) were, in that order, -8.15% and 5.98%.
The like results for `O=S(=O)(Nc1ccc2c(c1)OCCO2)c1cccs1` were, in that order, 1.12% and -9.45%.
For `CCC(C)OC(=O)C[N+](C)(C)CCOC1CC2CCC1(C)C2(C)C` (stereo unspecified), the inhibition in test [1] is 5.52%; in test [2], 2.28%.
Turning to `COc1cc(-c2cc3nc(NCc4cccs4)ccn3n2)cc(OC)c1OC`, the inhibition in test [1] was -21.6%; in test [2], 6.25%.
Turning to `C=C1C(=O)O[C@@H]2[C@H]1CC[C@H](C)[C@]1(O)CCC(=O)[C@@]21C`, the inhibition in test [1] was -18%; in test [2], 11.1%.
On the same counts, the results for `Fc1cccc(Cl)c1Cn1nnc2c(NCc3ccncc3)ncnc21` are -0.7% and 4.51%.
On the same counts, the results for `CN(C1CCCCC1)S(=O)(=O)c1ccc(NC(=O)C2CCCCC2)cc1` are -0.79% and 11%.
On the same counts, the results for `COc1ccc(-c2[nH]ncc2CN2CCC(O)(c3ccc(Cl)cc3)CC2)cc1` are 13.2% and 10.8%.
Regarding `CC(C)C[C@H]1CNC(=S)N1C[C@H]1CCCN1C[C@H](CC(C)C)N1C[C@H](CC(C)C)N(CCc2ccccc2)C1=S`, the inhibition was -1.01% in test [1] and 1.5% in test [2].
On the same counts, the results for `Cc1ccc(NC(=O)CN(C(=O)N2CCN(C)CC2)S(=O)(=O)c2ccc(C)cc2)cc1` are -4.36% and -2.41%.
On the same counts, the results for `S=C(NC1CCCCC1)N1CCOCCOCCN(C(=S)NC2CCCCC2)CCOCCOCC1` are 7.13% and 7.75%.
On the same counts, the results for `CCN(c1ccccc1)S(=O)(=O)c1cc(C(=O)Nc2ccc(Br)cc2)ccc1F` are 16.9% and 23.2%.
`COc1ccc2cc3c(N)nn(C(=O)c4cccc([N+](=O)[O-])c4)c3nc2c1`: the inhibition in test [1] was 51.3% (active); in test [2], 36.1% (active).
On the same counts, the results for `COc1ccc(C(=O)Oc2ccc(/C=N/NC(=O)c3ccccc3OC)cc2[N+](=O)[O-])cc1` are -11.5% and -0.66%.
As to `CCOC(=O)c1c(NC(=O)COc2ccccc2C#N)sc2c1CC(C)(C)NC2(C)C`, the inhibition is -41.5% in test [1] and -13.1% in test [2].
The like results for `O=C(Nc1ccc(S(=O)(=O)N2CCCCC2)cc1)C1CCN(C(=O)c2ccc(F)cc2)CC1` were, in that order, 7.57% and -1.11%.
As for `CCC(Oc1ccccc1)C(=O)Nc1cc(C(F)(F)F)ccc1N1CCOCC1` (stereo unspecified), the inhibition was 10.6% in test [1] and 1.21% in test [2].
In the case of `COc1ccc(C(=O)Nc2ccc(Cl)c(S(=O)(=O)N3CCOCC3)c2)cc1`, the inhibition in test [1] is -18.1%; in test [2], 1.15%.
Turning to `COc1cc(NC(=O)c2cccc3c(-c4cccnc4)coc23)cc(OC)c1OC`, the values for the inhibition in test [1] and in test [2] were -19.1% and 28.3% (active), respectively.
On the same counts, the results for `CCCCCC(=O)N1CCN(S(=O)(=O)c2ccc3c(c2)OCCO3)CC1` are -2.33% and -1.65%.
Take `COc1ccc(C(=O)NNC(=O)C(=O)Nc2ccc(C)c(Cl)c2)cc1`: the values for the inhibition in test [1] and in test [2] were 5.87% and -0.11%, respectively.
Take `CCCCNC(=O)C1(C)CCCCN1C(=O)c1ccc2c(c1)C(C)(C)CCC2(C)C` (stereo unspecified): the results for the inhibition in test [1] and in test [2] were 7.49% and 10.7%, respectively.
The like results for `COc1ccc(Cl)cc1NC(=O)CSc1nc(=O)n(CCN(C)C)c2c1CCCC2` were, in that order, -13.4% and -0.03%.
The like results for `O=C(Nc1ccccc1)N1CCCN(c2ccc(C(F)(F)F)cn2)CC1` were, in that order, -0.62% and -2.54%.
The like results for `CCN(C(=O)c1cccc(S(=O)(=O)N(C)C)c1)C12CC3CC(CC(C3)C1)C2` were, in that order, 14.8% and 19.5%.
For `Cc1ccc(C(=O)NC2CCCc3c2cnn3-c2ccc(F)cc2F)cn1` (stereo unspecified), the inhibition in test [1] is -17.5%; in test [2], 27.2% (active).
Turning to `COCCn1cnc2c1c(=O)n(Cc1ccccc1C#N)c(=O)n2Cc1ccccc1`, the figures for the inhibition in test [1] and in test [2] were -22.2% and 1.6%, respectively.
The like results for `COc1cc(C(=O)NC(=S)NNC(=O)c2cnccn2)cc(OC)c1OC` were, in that order, 19.6% and -5.2%.
On the same counts, the results for `O=C(CC1CCC1)Nc1cccc2c([N+](=O)[O-])cccc12` are 9.39% and -5.85%.
`CC(C)OCCCn1c(=O)c2ccccc2n2c(CCC(=O)N3CCN(c4ccccn4)CC3)nnc12`: the inhibition in test [1] is -22.8%; in test [2], -9.58%.
On the same counts, the results for `Clc1ccc(C2NCCc3sccc32)cc1` (stereo unspecified) are -22% and 8.67%.
On the same counts, the results for `CCOC(=O)N1CCC(N(CCN(C)C)C(=S)Nc2ccccc2OCC)CC1` are -21.5% and 4.03%.
On the same counts, the results for `COc1ccc(OC)c(S(=O)(=O)N2CCN(c3ccccc3)CC2)c1` are -2.63% and -1.07%.
For the molecule `CCCCC(=O)NC(c1cccc([N+](=O)[O-])c1)c1ccc2cccnc2c1O` (stereo unspecified), the inhibition was 13.2% in test [1] and 24% in test [2].
The like results for `Cc1c(C)n2c(SCC(=O)NCc3ccc4c(c3)OCO4)nnc2[nH]c1=O` were, in that order, -1.32% and -7.94%.
The like results for `Cc1cc(C)n(-c2ccc(C(=O)Nc3ccc(C)c(S(=O)(=O)N4CCOCC4)c3)cc2)n1` were, in that order, 0.36% and -1.58%.
On the same counts, the results for `COc1ccc(NC(=O)NNC(=O)COc2ccc3ccccc3c2)cc1OC` are 14% and 8.08%.
In the case of `COc1cccc(NC2=NC3(CCCCC3)N=C(N)N2)c1`, the inhibition in test [1] is -9.2%; in test [2], 9.05%.
The like results for `O=c1c2ccccc2oc2ccc(C#CC3(O)CCCCC3)cc12` were, in that order, -38.7% and -23.9%.
On the same counts, the results for `NS(=O)(=O)c1ccc(NC(=O)c2cccc3cc4ccccc4nc23)cc1` are -13.3% and 9.91%.
On the same counts, the results for `COC(=O)c1sc2cnccc2c1N` are 21.5% and 4.54%.
On to `NC(=O)c1nsc(C(=O)N(c2ccccc2F)C(C(=O)NCc2ccccc2)c2ccc(O)cc2)c1N` (stereo unspecified), for which the inhibition in test [1] was -15.1%; in test [2], 2.13%.
The like results for `CC(Oc1ccc(F)cc1)C(=O)Nc1cc(S(=O)(=O)N2CCCCC2)ccc1N1CCOCC1` (stereo unspecified) were, in that order, -3.38% and 6%.
The like results for `O=C(Nc1ccc(Cl)c(Cl)c1)c1cccc(S(=O)(=O)NCc2cccnc2)c1` were, in that order, 6.28% and 25.9% (active).
The like results for `Cc1cc(CSc2ccccc2)ccc1NC(=O)c1ccc(CN2CCOCC2)cc1` were, in that order, -33.7% and 33.4% (active).
With `COc1cccc(C=NNC(=O)c2ccncc2)c1O`, the inhibition is 7.89% in test [1] and 10.7% in test [2].
The like results for `COc1ccccc1/C=N/NC(=O)CN(C1=NS(=O)(=O)c2ccccc21)c1ccccc1` were, in that order, -2.78% and 0.92%.
The like results for `Cc1cc(NC(=O)C(Cl)c2ccccc2)no1` (stereo unspecified) were, in that order, -11.5% and 3.89%.
The like results for `COc1ccccc1CN(Cc1nc2ccccc2c(=O)[nH]1)S(=O)(=O)c1ccc2ccccc2c1` were, in that order, -20.3% and -11.3%.
For the molecule `CCCCc1ccc(NC(=O)Nc2c(C)n(C)n(-c3ccccc3)c2=O)cc1`, the inhibition was -11% in test [1] and 7.24% in test [2].
The like results for `CCCCCOC(=O)C1=C(C)NC(=O)NC1c1ccc([N+](=O)[O-])cc1` (stereo unspecified) were, in that order, -6.01% and 2.27%.
On the same counts, the results for `Cc1cccnc1NC(=O)c1cccc(S(=O)(=O)NCc2ccccc2)c1` are -10.8% and 3%.
Take `CS(=O)(=O)Nc1cccc(NC(=O)C2Cc3c(-c4ccco4)ccnc3O2)c1` (stereo unspecified): the inhibition in test [1] is 22.6%; in test [2] it was 14.9%.
The like results for `COc1ccc(-c2csc(NC(=O)c3ccccc3NS(=O)(=O)c3ccc(C)cc3)n2)cc1` were, in that order, 19.3% and 30.8% (active).
On the same counts, the results for `COc1ccc(-c2cc(=O)oc3c(C)c(O)c(CN(C)C)cc23)cc1` are 17.5% and 18.4%.
The like results for `COc1cccc(C2=CC(=O)CC(C)(C)C2)c1` were, in that order, 18.3% and 14.3%.
